Reference: the supplement of paper PMC12350171
Where a name gives a salt, the structure may show the parent alone. A number with no mark means an inactive call.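 How the source made its calls: active = AUC significantly below DMSO controls by Student t-fit with adjusted P under 0.01; inactive = not significantly reduced.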

Test system: Haemophilus parainfluenzae
Experiment: growth AUC normalised to DMSO control (fraction of control); higher = less growth inhibition, active = hit call of the paper
Conditions: 20 µM
Outline: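 For the AUC endpoint, growth curves were integrated by the trapezoidal rule up to the exponential-to-stationary transition and normalised to DMSO controls on the same plate. The curves came from OD578 readings taken hourly for 24 h, in three biological replicates. Pathogens had been passaged anaerobically twice and inoculated at an OD578 of 0.01 into pre-reduced mGAM plates carrying 20 μM compound and 1% DMSO, sealed with breathable membranes. Medium for Haemophilus parainfluenzae also contained hemin and NAD.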

| SMILES | growth AUC normalised to DMSO control |
| --- | --- |
| Nc1ccc(S(=O)(=O)Nc2ccccn2)cc1 [Sulfapyridine] | 0.976 |
| CC(CCc1ccccc1)NCC(O)c1ccc(O)c(C(N)=O)c1 (configuration not stated) [Labetalol hydrochloride] | 0.954 |
| O=C1c2ccccc2S(=O)(=O)N1CCCCN1CCN(c2ncccn2)CC1 [Ipsapirone] | 0.979 |
| C[C@H](CCC(=O)O)[C@H]1CC[C@H]2[C@@H]3CC[C@@H]4C[C@H](O)CC[C@]4(C)[C@H]3CC[C@]12C [Lithocholic acid] | 1.04 |
| COc1ccc(CN(CCN(C)C)c2ccccn2)cc1 [Pyrilamine maleate] | 0.99 |
| CCCCC(O)c1ccccc1 (configuration not stated) [Fenipentol] | 0.989 |
| C[C@@H]1CN(c2c(F)c(N)c3c(=O)c(C(=O)O)cn(C4CC4)c3c2F)C[C@H](C)N1 [Sparfloxacin] | 0.0765 (active) |
| CC1=C(/C=C/C(C)=C/C=C/C(C)=C/C(=O)O)C(C)(C)CCC1 [Retinoic acid] | 0.995 |
| O=C(NCCO[N+](=O)[O-])c1cccnc1 [Nicorandil] | 0.987 |
| Cc1cccc(N(C)C(=S)Oc2ccc3ccccc3c2)c1 [Tolnaftate] | 1 |
| COc1ccc([C@@H]2CC(=O)c3c(O)cc(O[C@@H]4O[C@H](CO[C@@H]5O[C@@H](C)[C@H](O)[C@@H](O)[C@H]5O)[C@@H](O)[C@H](O)[C@H]4O)cc3O2)cc1O [Hesperidin] | 1.07 |
| CC(=O)O[C@]1(C(C)=O)CC[C@H]2[C@@H]3C=C(C)C4=CC(=O)CC[C@]4(C)[C@H]3CC[C@@]21C [Megestrol acetate] | 1.06 |
